Sampled rows, rich in hits. Any-hit rate of the full collection: about 12%.
OTUD3 block: inhibitors of human OTUD3 deubiquitinase. OTU domain-containing protein 3 (Homo sapiens), Q5T2D3. purified OTUD3, Ub-rhodamine fluorescence, 2 h. inhibition, % at 25 µM. 47,000 tested, 0.7% active
Target sequence (Q5T2D3 whole entry, looked up, the tested form may be a part): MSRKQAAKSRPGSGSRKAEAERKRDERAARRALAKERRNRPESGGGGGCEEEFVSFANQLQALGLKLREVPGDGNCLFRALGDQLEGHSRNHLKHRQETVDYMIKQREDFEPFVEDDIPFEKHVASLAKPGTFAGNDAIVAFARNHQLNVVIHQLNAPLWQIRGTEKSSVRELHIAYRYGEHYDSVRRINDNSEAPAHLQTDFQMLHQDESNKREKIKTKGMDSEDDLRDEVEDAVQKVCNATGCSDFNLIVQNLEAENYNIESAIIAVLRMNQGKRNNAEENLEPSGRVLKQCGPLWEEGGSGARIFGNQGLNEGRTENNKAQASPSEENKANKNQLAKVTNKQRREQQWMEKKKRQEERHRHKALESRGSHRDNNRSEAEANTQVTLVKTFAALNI
USP30 inh: inhibitors of human USP30 deubiquitinase. Ubiquitin carboxyl-terminal hydrolase 30 (Homo sapiens), Q70CQ3. inhibition, % at 25 µM. 47,000 tested, 5.3% active. purified USP30, Ub-rhodamine cleavage fluorescence
USP17 inh: inhibitors of human USP17 deubiquitinase | Ubiquitin carboxyl-terminal hydrolase 17-like protein 5 (Homo sapiens), A8MUK1 | purified USP17, Ub-rhodamine cleavage fluorescence, 3 h | inhibition, % at 50 µM | 47,000 tested, 6.5% active
USP28 block: inhibitors of human USP28 deubiquitinase; inhibition, % at 25 µM; 47,000 tested, 3% active; purified USP28, Ub-rhodamine cleavage fluorescence, 30 min
Numbers without * were called inactive; / = not tested or not shown. Cut-off read from the data, not from the text of the source: active = inhibition above about 30%; inactive = the rest.

SMILES	OTUD3 block	USP30 inh	USP17 inh	USP28 block
CC(C)c1ccc(NC(=O)c2cc3cccnc3n(C)c2=O)cc1	0	-6	0	-6
O=C(CSc1ncnc2c1oc1ccccc12)Nc1ccc2c(c1)OCCO2	1	-16	65*	-1
CSc1ncccc1C(=O)NC1(O)C(=O)c2ccccc2C1=O	23	46*	95*	10
Cc1cccc(NC(=O)NCCc2cn(C)c3ncccc23)c1	-1	-3	-5	20
Nc1ncnc2c([C@@H]3O[C@H](CO)[C@@H](O)[C@H]3O)[nH]nc12	11	14	12	5
COc1ccc(OC)c(NC(=O)c2cc(-c3ccc(C)c(C)c3O)n[nH]2)c1	5	3	26	18
CC(=O)Nc1ccc(NC(=O)C(C)Nc2ccc(Oc3ccccc3)cc2)cc1 (stereo unspecified)	-10	-81	4	0
CC(C)[C@@H](C)[C@H](O)C(=O)[C@@H](C)C1CC[C@H]2[C@H]3C(=O)[C@@H]4O[C@@]45C[C@@H](OC(=O)C(O)C(C)(C)O)CC[C@]5(C)[C@]34O[C@@H]4C[C@]12C (stereo partly specified)	-2	-4	-17	-3
CCc1noc(-c2ccc(OCC(=O)Nc3cc(C)cc(C)c3)cc2)n1	0	44*	25	10
Clc1ccc(Oc2nc3ccccc3c3nnc(-c4ccc(Br)cc4)n23)c(Cl)c1	9	19	37*	2
O=C(Cn1ccc2ccn(Cc3ccccc3)c2c1=O)Nc1cccc(F)c1	4	18	49*	3
COc1ccccc1NCC(=O)N1c2ccccc2NC(=O)C1(C)C	10	-9	28	8
CCOc1ccc(-c2nc(Cn3nnc(C(=O)Nc4ccccc4C)c3C)c(C)o2)cc1	17	43*	/	17
Cc1cccc(NC(=O)c2cc(-c3ccc(C)c(C)c3O)n[nH]2)c1	9	76*	88*	28
O=C(CCCn1c(=O)c2sccc2n(CC(=O)NCCC2=CCCCC2)c1=O)NCc1ccc2c(c1)OCO2	28	20	50*	32*
CCNC(=O)N1CCC(c2nc3ccc(-c4cccc(F)c4)cn3n2)CC1	2	18	2	9
CCc1ccc(OCc2nnc(SCC(=O)Nc3ccccc3OC)n2Cc2ccccc2)cc1	15	49*	52*	23
CN(Cc1cc(=O)[nH]c2ccccc12)C(=O)COc1ccccc1	-10	-1	-6	-10
COc1ccc(S(=O)(=O)N2CCN(c3ccnc4cc(Cl)ccc34)CC2)cc1	0	33*	1	0
COc1ccc(CNC(=O)c2ccc(S(=O)(=O)Nc3ccccc3F)cc2)cc1OC	12	8	13	2
CCc1ccccc1NC(=O)c1nc2c(=O)[nH]c3cc(C)ccc3n2n1	-8	-66	-10	-15
CC1NC(=O)C(CC(N)=O)NC(=O)C(C(C)O)NC(=O)C(Cc2ccc(O)cc2)NC(=O)C(C(C)C)NC(=O)C(NC(=O)CC(O)CCCCCCCCCCCCN=C(N)N)C(C)OC1=O (stereo unspecified)	73*	86*	34*	87*
COc1ccc(C(=O)NCCc2nnc3ccc(SCC(=O)NCc4ccc(F)cc4)nn23)cc1	-7	52*	46*	2
Cc1nc(Nc2ncccc2C)cc(C2CCCN2Cc2cnc[nH]2)n1 (stereo unspecified)	-7	-32	/	-25
Cn1ncc(Cl)c1C(=O)Nc1ccc2nc(NC(=O)C3CCCCC3)sc2c1	7	12	38*	8
SMILES	OTUD3 block	USP30 inh	USP17 inh	USP28 block
O=C(Cn1cnc2ccccc2c1=O)NC1CCCC1	-7	-8	-1	-3
c1ccc2sc(C3CCCCN3)nc2c1 (stereo unspecified)	-13	-111	-50	-34
CCN1CCc2nc(NC(=O)COc3ccc4ccccc4c3)sc2C1	-13	-26	-12	-4
COc1cccc(CC(NC(C)=O)C(=O)NC2CCN(c3nc(OC)nc(OC)n3)CC2)c1 (stereo unspecified)	-10	-32	-11	-17
CC(=O)c1cc2c(=O)c3c(C(=O)O)c(O)c(O)cc3oc2c(C(C)=O)c1-c1coc2cc(O)c(O)c(C(=O)O)c2c1=O	60*	-87	46*	40*
Cc1ccc(Cc2nc(-c3cccc(-c4ccn[nH]4)c3)no2)cc1	7	2	10	45*
CN(Cc1ccccc1)S(=O)(=O)c1ccc2[nH]cc(C(=O)NCc3cccs3)c(=O)c2c1	-8	-33	60*	-9
O=C1CCOC[C@]2(CN(Cc3ccc(OC4CCCC4)cc3)C[C@H]2c2cccnc2)N1	10	25	6	11
OC1CCCN(c2ncc(-c3cnccn3)c(-c3cccs3)n2)C1 (stereo unspecified)	-15	-31	25	0
Cc1ccc(C2CC(c3ccccc3)N(C(=O)c3ccccc3)c3ncnn32)cc1 (stereo unspecified)	9	25	15	12
Cc1cc(=O)n2c(n1)NC(Nc1ccc(F)cc1)=NC2c1ccco1 (stereo unspecified)	-9	-2	/	3
COc1ccc(C2/C(=C(\O)c3ccccc3)C(=O)C(=O)N2c2cccc(C(F)(F)F)c2)cc1 (stereo unspecified)	0	33*	/	10
CN(C)C(=O)CNC(=O)c1ccc2onc(-c3coc(-c4ccccc4)n3)c2c1	20	29	42*	16
Nc1nccc(-c2ccc3c(c2)CCC3)n1	-13	-16	-5	-8
c1ccc(-n2ncc3c(NCC4CCCO4)ncnc32)cc1 (stereo unspecified)	11	31*	15	6
Cc1ccc2[nH]c3c(=O)n(CCc4ccc(O)cc4)cnc3c2c1	5	93*	57*	43*
O=C(Nc1nccn1Cc1ccccc1)c1cc(-c2cccc(Cl)c2)on1	-31	-138	-35	-28
C(=C\c1ccccc1)/CSc1nnc(-c2ccco2)o1	10	9	19	32*
O=C(Nc1cccc(S(=O)(=O)N2CCCC2)c1)c1ccc(N2CCOCC2)c([N+](=O)[O-])c1	12	23	8	41*
Cc1ccc2c(c1)OCC(=O)N2Cc1nc(-c2ccccc2)no1	10	26	45*	29
CCOC(=O)N1CCN(Cc2nnnn2-c2cccc(F)c2)CC1	23	34*	17	11
Cc1ccc(/C=C/C(=O)Nc2ccc3c(c2)OCCO3)cc1	-8	-13	-8	80*
COc1ccc2nc(C(=O)NCc3cc(F)ccc3F)cn2n1	0	30	29	2
CCn1c(=O)c(=O)[nH]c2cc(C(=O)Nc3cccc(-c4csc(C)n4)c3)ccc21	-3	-14	58*	75*
CCc1nc(-c2cccc(-c3noc(-c4cnccn4)n3)c2)cs1	5	-3	0	5
CCc1nnc(NC(=O)c2nnn(-c3ccccc3Cl)c2C)s1	17	37*	11	60*

Source: PubChem (Buhrlage Lab, Dana-Farber Cancer Institute and Novartis Institutes for BioMedical Research (Cambridge, Mass))
